# According to PubChem BioAssay (NCATS):
# Inconclusive results are not listed. Where a call stands in place of a potency, no number is given. Calls of active or inactive are those of the source. Calls follow the shape of the dose curve; as a rule, active = well fitted cell-killing curve with a large enough effect; inconclusive = small, poorly fitted or top-dose-only effect; inactive = flat fitted curve, though single readings scatter.
# Assay: qHTS of pediatric cancer cell lines to identify multiple opportunities for drug repurposing: Primary screen for BT-37 cells (AID 1347094)
# Conditions: BT-37 viability, CellTiter-Glo luminescence, 48 h; series mostly up to 57.3 µM
# Text: Drug repurposing or repositioning has been offered as a strategy for drug development in oncology programs. This approach has special potential for childhood cancers and other rare or orphan diseases, where the expected return on new drug development has been a disincentive to pharmaceuticals. […] In this project we exploit the poly-pharmacology of drugs to discover new indications via phenotypic screening of a panel of 19 well-characterized cell lines derived from solid tumors seen in children and adolescents. The goal is to identify approved drugs with previously unrecognized anticancer properties that has the potential to reveal new mechanisms and biological processes involved in carcinogenesis or drug resistance. We employed a titration-based paradigm (quantitative high-throughput screening or qHTS), where all compounds were tested at multiple concentrations for their effect on cell viability. Concentration-response curves (CRCs) were derived directly from the primary screen, and both potency and efficacy values were used to identify compounds with robust bioactivity profiles. We screened the NIH Chemical Genomics Center (NCGC) Pharmaceutical Collection (NPC) and Mechanism Interrogation Plate (MIPE) small molecule collections of approved and investigational compounds against these cell lines; and measured metabolically active cells after 48 hours of compound treatment as a proxy for cell viability. […] Assay Submitter: Nathalia J. Martinez, National Center for Advancing Translational Sciences, National Institutes of Health, Rockville, MD, USA; email: natalia.martinez@nih.gov Shen, M et al. Quantitative high-throughput phenotypic screening of pediatric cancer cell lines identifies multiple opportunities for drug repurposing. Oncotarget 2017 Dec 19;9(4):4758-4772. PMID 29435139.
# The cells were obtained from University of North Carolina (UNC), Pediatric Preclinical Testing Program (PPT), and Coriell Institute (CI). qHTS cell viability assay: Cells were assayed in growth media at a density of 500-1,000 cells/well. Five microliters of cells were dispensed into 1,536-well, white, solid-bottom, TC-treated plates (Greiner Bio One) using a multidrop dispenser and incubated at 37 degrees C, 5% CO2, under a humidified atmosphere for 5 hours. Twenty-three nanoliters of compounds and controls (neutral control DMSO or positive control bortezomib at final concentration of 2.3 µM) were subsequently transferred by Kalypsys pintool. For primary screens, the MIPE collection was tested at 11-point dilutions (final concentrations range from 0.78 nM to 46 µM) and the NPC collection at 8-point dilutions (final concentrations range from 0.59 nM to 46 µM). Compounds tested in follow-up screens were assayed at 11-point dilutions. Cells were incubated for 48 hours, followed by addition of 3 µL of CellTiter-Glo (Promega). After a 15 min incubation at room temperature, samples were analyzed for luminescence intensity using a ViewLux High-throughput CCD imager equipped with clear filters.
# Potency is read from the fitted curve at half-maximal effect.
row,SMILES,Potency
1,CC[C@H]1OC(=O)[C@H](C)[C@@H](O[C@H]2C[C@@](C)(OC)[C@@H](O)[C@H](C)O2)[C@H](C)[C@@H](O[C@@H]2O[C@H](C)C[C@H](N(C)C)[C@H]2O)[C@](C)(O)C[C@H](C)C(=NOCOCCOC)[C@H](C)[C@@H](O)[C@]1(C)O,inactive
2,O=[N+]([O-])c1ccc(Nc2ccccc2-c2ccccc2)c2nonc12,inactive
3,Cc1cc(NC(=O)Nc2ccc(N(C)C)cc2)c2cc(F)cc(F)c2n1,inactive
4,Cc1ccc(NC(=O)c2ccc(CN3CCN(C)CC3)cc2)cc1Nc1nc(-c2cccnc2)cs1,24.3 µM (active)
5,O=C(c1ccc(C(=O)N2CCC(N3CCCC3)CC2)c(Nc2ccccc2)c1)N1CCC(N2CCCC2)CC1,inactive
6,CCCCC(F)(F)[C@@]1(O)CC[C@H]2[C@H](CC(=O)[C@@H]2CCCCCCC(=O)O)O1,inactive
7,N#CC(=C1Nc2ccccc2S1)c1ccnc(OCc2ccc(CN3CCOCC3)cc2)n1,0.306 µM (active)
8,NC[C@H]1O[C@H](O[C@@H]2[C@@H](O)[C@@H](O[C@H]3O[C@H](CO)[C@@H](O)[C@H](N)[C@@H]3O)[C@H](N)C[C@@H]2N)[C@H](O)[C@@H](O)[C@H]1O,inactive
9,CCn1c(-c2nonc2N)nc2cncc(CNC3CCNCC3)c21,inactive
10,CNC1[C@H](O)C(O[C@@H]2C(O)C(O[C@H]3O[C@H]([C@@H](C)NC)CC[C@H]3N)[C@@H](N)C[C@H]2N)OC[C@]1(C)O (stereo not given in full),inactive
11,C[C@@H]1[C@H](O)[C@@H](C)C=CC=CC=CC=CC=CC=CC=C[C@H](O[C@@H]2O[C@H](C)[C@H](O)[C@H](N)[C@@H]2O)C[C@@H]2O[C@](O)(C[C@@H](O)C[C@@H](O)[C@H](O)CC[C@@H](O)C[C@@H](O)CC(=O)O[C@H]1C)C[C@H](O)[C@@H]2C(=O)O,inactive
12,COc1cc2nccc(Oc3ccc(NC(=O)Nc4ccc(F)cc4F)c(F)c3)c2cc1OC,inactive
13,COc1cc(C=CC(=O)O)ccc1O,inactive
14,C[C@]12CC[C@@H]3c4ccc(O)cc4CC[C@H]3[C@H]1[C@@H](O)[C@@H](O)[C@H]2O,inactive
15,Cc1ccc(NC(=O)Nc2cc(C(F)(F)F)ccc2F)cc1Nc1ccc2c(c1)NC(=O)C2=Cc1ccc[nH]1,24.3 µM (active)
16,CCOC(=O)[C@H]1O[C@H]1C(=O)N[C@@H](CC(C)C)C(=O)NCCC(C)C,inactive
17,Cc1[nH]c(C=C2C(=O)Nc3ccc(S(=O)(=O)N(C)c4cccc(Cl)c4)cc32)c(C)c1C(=O)N1CCN(C)CC1,24.3 µM (active)
18,CCOc1ccccc1N=Nc1c(C)[nH]n(-c2nc(-c3ccccc3)cs2)c1=O,inactive
19,COc1cc(CNC(=O)CCCCC=CC(C)C)ccc1O,inactive
20,Cc1cccc2c1CC[C@H](CN1CCC(c3c(Cl)cccc3Cl)CC1)C[C@@H]2O,30.6 µM (active)

row,SMILES,Potency
1,O=C(c1ccc(C=Cc2n[nH]c3ccccc23)cc1)N1CCNCC1,inactive
2,Fc1ccc(C(c2ccc(F)cc2)N2CCN(CC=Cc3ccccc3)CC2)cc1,inactive
3,CCCCn1c(=O)n(Cc2ccccc2F)c(=O)c2[nH]c(Cc3ccc(NC(C)=O)cc3)nc21,inactive
4,CC(C)[C@H](O)C(=O)N[C@@H](C)C(=O)N[C@@H]1C(=O)N(C)CCc2ccccc21,inactive
5,Cc1cccc(-c2[nH]c(C(C)(C)C)nc2-c2ccc3c(c2)OCO3)n1,6.11 µM (active)
6,CC[C@H](C)C(=O)O[C@H]1C[C@H](O)C=C2C=C[C@H](C)[C@H](CC[C@@H](O)C[C@@H](O)CC(=O)O)[C@H]21,inactive
7,O=C(O)CCC=CCC[C@@H]1[C@H](N2CCCCC2)[C@@H](O)C[C@@H]1OCc1ccc(-c2ccccc2)cc1,inactive
8,COc1ccc(-c2oc3c(CC=C(C)C)c(O)cc(O)c3c(=O)c2O)cc1,inactive
9,COc1cc2c(cc1Cc1cccc(Cl)c1F)c(=O)c(C(=O)O)cn2[C@H](CO)C(C)C,13.7 µM (active)
10,Cc1ccc2c(c1)C(=O)[C@]1(O)CCN(c3ccccc3)C1=N2,inactive
11,CC[C@]1(O)C[C@H]2CN(CCC3=c4ccccc4=N[C]3[C@@](C(=O)OC)(c3cc4c(cc3OC)N(C)[C@H]3[C@@](O)(C(N)=O)[C@H](O)[C@]5(CC)C=CCN6CC[C@]43[C@@H]65)C2)C1,0.122 µM (active)
12,O=C(CC12CC3CC(CC(C3)C1)C2)Nc1cccc2nc(NCCNCCO)ccc12,inactive
13,OC[C@H]1O[C@@H](OCCc2ccc(O)cc2)[C@H](O)[C@@H](O)[C@H]1O,inactive
14,O=C(Nc1ncc(SCCN2CCCC2)s1)[C@]1(c2ccc(S(=O)(=O)C3CC3)cc2)C[C@@H]1C1CCCCC1,30.6 µM (active)
15,CCOC(=O)N1CCN([N+]([O-])=NOc2cc(ON=[N+]([O-])N3CCN(C(=O)OCC)CC3)c([N+](=O)[O-])cc2[N+](=O)[O-])CC1,inactive
16,Cc1cn([C@@H]2C[C@@H](O)[C@H](CO)O2)c(=O)[nH]c1=O,inactive
17,C[C@@H](O[C@H]1OCCN(Cc2n[nH]c(=O)[nH]2)[C@@H]1c1ccc(F)cc1)c1cc(C(F)(F)F)cc(C(F)(F)F)c1,27.3 µM (active)
18,CC1(C)[C@H]2CC[C@]3(C)[C@@H](C(=O)C=C4[C@@H]5C[C@@](C)(C(=O)O)CC[C@]5(C)CC[C@]43C)[C@@]2(C)CC[C@@H]1O,inactive
19,CO[C@H]1/C=C\O[C@@]2(C)Oc3c(C)c(O)c4c(O)c(c(C=NN5CCN(C6CCCC6)CC5)c(O)c4c3C2=O)NC(=O)C(C)=CC=C[C@H](C)[C@H](O)[C@@H](C)[C@@H](O)[C@@H](C)[C@H](OC(C)=O)[C@H]1C,0.001 µM (active)
20,CCOC(=O)[C@H](CCc1ccccc1)N[C@@H](C)C(=O)N1CCCC1C(=O)O (stereo not given in full),inactive
